# Laboratory results published in paper PMC7862700, “An all-to-all approach to the identification of sequence-specific readers for epigenetic DNA modifications on cytosine”.
# Assays:
# Test in all cases: DAPPL (digital affinity profiling via proximity ligation, sequencing); 10 mM Tris-HCl pH 7.5, 50 mM NaCl, 1 mM DTT, 4% glycerol, room temperature, 30 min; GST-TFs on glutathione beads, 16-mer random dsDNA library, 0.1% formaldehyde crosslink after washing; high values mean tight binding
# FLI1 = biological target: T1, FLI1 (Homo sapiens, UniProt Q01543 1-452); settings: protein: recombinant; tags: N-terminal GST; dsDNA, one strand shown
# T1 sequence: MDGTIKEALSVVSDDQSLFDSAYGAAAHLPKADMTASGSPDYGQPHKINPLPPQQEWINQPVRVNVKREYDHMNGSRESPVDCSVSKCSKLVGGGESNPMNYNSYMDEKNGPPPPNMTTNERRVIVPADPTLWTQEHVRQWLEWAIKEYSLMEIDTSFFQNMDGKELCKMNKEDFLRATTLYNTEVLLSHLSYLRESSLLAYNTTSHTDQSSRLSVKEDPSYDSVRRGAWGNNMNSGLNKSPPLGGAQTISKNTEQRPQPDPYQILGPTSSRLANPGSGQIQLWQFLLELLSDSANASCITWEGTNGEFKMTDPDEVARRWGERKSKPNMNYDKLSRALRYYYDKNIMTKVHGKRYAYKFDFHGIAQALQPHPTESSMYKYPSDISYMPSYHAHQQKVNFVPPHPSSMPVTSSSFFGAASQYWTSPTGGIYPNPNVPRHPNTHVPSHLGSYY
# In short: (§1)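 Binding signal is defined as a hexamer's read frequency for one factor over its frequency for the tag-only sample. To obtain reads, GST-fused human transcription factors were expressed in yeast, captured on glutathione beads, barcoded with DNA and pooled with that sample. Pools met 200 nmole of a 16-mer random double-stranded DNA library in Tris/NaCl/DTT/glycerol buffer for 30 min at room temperature before washing, 0.1% formaldehyde crosslinking, proximity ligation (BsaI/T4 ligase, 1 h, 37 °C), PCR and Illumina NextSeq500 sequencing.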
# ELK1 = biological target: T2, ELK1 (Homo sapiens, UniProt P19419 1-428); settings: protein: recombinant; tags: N-terminal GST; dsDNA, one strand shown
# T2 sequence: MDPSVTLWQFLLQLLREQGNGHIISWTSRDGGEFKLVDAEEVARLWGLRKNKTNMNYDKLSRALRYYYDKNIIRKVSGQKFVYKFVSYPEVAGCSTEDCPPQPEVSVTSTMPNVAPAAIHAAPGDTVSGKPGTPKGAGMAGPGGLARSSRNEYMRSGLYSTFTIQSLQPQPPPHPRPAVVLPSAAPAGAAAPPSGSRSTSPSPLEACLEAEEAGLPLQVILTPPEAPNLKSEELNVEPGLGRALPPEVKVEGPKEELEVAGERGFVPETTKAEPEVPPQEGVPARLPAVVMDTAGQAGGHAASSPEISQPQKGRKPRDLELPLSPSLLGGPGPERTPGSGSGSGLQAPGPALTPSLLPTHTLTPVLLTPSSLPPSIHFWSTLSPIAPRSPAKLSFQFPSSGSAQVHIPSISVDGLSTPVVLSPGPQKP
# In short: as §1
# GABPA = biological target: T3, GABPA (Homo sapiens, UniProt Q06546 1-454); settings: protein: recombinant; tags: N-terminal GST; dsDNA, one strand shown
# T3 sequence: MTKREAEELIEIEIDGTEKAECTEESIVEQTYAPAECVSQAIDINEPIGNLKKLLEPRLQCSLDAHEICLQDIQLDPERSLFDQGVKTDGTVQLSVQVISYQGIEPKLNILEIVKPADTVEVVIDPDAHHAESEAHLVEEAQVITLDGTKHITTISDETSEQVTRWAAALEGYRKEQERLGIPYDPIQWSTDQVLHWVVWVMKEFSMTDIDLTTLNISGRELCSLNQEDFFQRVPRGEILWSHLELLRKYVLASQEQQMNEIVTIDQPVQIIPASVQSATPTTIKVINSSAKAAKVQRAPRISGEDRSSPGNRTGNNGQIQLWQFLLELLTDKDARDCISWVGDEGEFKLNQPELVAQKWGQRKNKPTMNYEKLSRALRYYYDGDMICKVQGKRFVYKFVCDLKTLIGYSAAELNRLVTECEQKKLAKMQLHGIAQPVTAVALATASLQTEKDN
# In short: as §1
# ERG = biological target: T4, ERG (Homo sapiens, UniProt P11308 1-479); settings: protein: recombinant; tags: N-terminal GST; dsDNA, one strand shown
# T4 sequence: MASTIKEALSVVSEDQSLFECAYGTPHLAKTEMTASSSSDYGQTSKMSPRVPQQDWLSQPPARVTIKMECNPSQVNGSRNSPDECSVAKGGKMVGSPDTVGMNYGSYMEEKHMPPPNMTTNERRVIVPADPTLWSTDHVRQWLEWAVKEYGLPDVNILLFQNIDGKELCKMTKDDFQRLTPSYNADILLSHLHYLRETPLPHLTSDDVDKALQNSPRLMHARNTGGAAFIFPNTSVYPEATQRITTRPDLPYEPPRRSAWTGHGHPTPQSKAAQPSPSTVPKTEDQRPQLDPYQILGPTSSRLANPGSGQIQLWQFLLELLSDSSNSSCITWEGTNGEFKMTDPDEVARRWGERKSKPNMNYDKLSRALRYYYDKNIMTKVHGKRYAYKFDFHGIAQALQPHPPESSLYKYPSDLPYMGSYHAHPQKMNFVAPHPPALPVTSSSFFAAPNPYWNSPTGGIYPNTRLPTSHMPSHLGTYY
# In short: as §1
# ELF1 = ELF1 (Homo sapiens, UniProt P32519 1-619); settings: protein: recombinant; tags: N-terminal GST; dsDNA, one strand shown
# Chain of ELF1 (P32519 whole entry): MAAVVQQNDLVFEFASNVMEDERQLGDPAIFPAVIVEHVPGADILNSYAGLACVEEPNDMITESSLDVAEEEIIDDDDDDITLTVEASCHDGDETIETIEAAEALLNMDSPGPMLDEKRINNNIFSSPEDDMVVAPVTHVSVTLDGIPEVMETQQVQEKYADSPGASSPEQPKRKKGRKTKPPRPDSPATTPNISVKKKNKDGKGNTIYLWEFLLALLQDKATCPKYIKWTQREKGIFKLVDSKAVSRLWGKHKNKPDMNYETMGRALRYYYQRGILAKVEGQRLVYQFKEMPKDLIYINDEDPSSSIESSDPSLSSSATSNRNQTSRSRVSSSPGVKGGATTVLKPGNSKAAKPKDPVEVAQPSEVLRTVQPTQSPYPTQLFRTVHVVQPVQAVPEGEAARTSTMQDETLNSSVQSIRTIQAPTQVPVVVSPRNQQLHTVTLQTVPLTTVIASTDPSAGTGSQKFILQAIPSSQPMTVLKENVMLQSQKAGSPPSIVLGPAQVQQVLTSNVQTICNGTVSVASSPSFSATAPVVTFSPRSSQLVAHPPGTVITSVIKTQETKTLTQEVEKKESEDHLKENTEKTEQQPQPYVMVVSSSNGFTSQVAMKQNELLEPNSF
# In short: as §1
# EHF = biological target: T5, EHF (Homo sapiens, UniProt Q9NZC4 1-300); settings: protein: recombinant; tags: N-terminal GST; dsDNA, one strand shown
# T5 sequence: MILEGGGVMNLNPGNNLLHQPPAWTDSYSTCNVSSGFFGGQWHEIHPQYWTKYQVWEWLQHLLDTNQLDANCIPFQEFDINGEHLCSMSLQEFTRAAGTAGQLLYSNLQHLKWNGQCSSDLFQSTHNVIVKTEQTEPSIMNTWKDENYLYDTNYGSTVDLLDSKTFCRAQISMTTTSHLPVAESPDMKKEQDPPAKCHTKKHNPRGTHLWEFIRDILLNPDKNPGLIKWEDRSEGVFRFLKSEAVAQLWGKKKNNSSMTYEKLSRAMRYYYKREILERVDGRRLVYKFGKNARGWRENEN
# In short: as §1
# SPI1 = SPI1 (Homo sapiens, UniProt P17947 1-270); settings: protein: recombinant; tags: N-terminal GST; dsDNA, one strand shown
# In short: as §1
# SPIB = SPIB (Homo sapiens, UniProt Q01892 1-262); settings: protein: recombinant; tags: N-terminal GST; dsDNA, one strand shown
# Chain of SPIB (Q01892 whole entry): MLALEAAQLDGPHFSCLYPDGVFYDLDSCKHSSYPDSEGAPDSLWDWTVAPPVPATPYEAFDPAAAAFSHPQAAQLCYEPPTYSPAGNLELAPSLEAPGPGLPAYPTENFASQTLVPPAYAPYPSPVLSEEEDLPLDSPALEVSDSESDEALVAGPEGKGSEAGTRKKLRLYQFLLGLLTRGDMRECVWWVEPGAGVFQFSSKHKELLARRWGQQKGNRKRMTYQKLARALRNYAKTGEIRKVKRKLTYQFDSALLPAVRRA
# In short: as §1
# ELK3 = biological target: T6, ELK3 (Homo sapiens, UniProt P41970 1-407); settings: protein: recombinant; tags: N-terminal GST; dsDNA, one strand shown
# T6 sequence: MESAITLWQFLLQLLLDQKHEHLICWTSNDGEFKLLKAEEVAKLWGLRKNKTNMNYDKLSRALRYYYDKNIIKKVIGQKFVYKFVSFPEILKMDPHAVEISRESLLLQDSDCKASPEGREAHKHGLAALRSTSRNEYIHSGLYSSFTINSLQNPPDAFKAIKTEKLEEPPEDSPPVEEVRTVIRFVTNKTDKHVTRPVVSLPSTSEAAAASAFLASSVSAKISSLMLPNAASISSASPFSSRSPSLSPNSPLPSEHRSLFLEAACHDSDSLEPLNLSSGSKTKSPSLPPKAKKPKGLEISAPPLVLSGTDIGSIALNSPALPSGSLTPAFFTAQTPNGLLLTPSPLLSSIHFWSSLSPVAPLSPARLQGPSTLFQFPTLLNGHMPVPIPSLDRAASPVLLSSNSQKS
# In short: as §1
# FEV = biological target: T7, FEV (Homo sapiens, UniProt Q99581 1-238); settings: protein: recombinant; tags: N-terminal GST; dsDNA, one strand shown
# T7 sequence: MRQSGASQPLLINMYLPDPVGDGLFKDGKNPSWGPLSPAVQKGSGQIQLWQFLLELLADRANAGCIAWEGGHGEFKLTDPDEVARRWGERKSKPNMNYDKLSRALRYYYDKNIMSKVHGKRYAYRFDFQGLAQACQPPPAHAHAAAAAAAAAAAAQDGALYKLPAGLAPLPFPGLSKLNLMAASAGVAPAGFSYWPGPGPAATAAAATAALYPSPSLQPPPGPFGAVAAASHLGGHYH
# In short: as §1
# ETV5 = ETV5 (Homo sapiens, UniProt P41161 1-510); settings: protein: recombinant; tags: N-terminal GST; dsDNA, one strand shown
# Chain of ETV5 (P41161 whole entry): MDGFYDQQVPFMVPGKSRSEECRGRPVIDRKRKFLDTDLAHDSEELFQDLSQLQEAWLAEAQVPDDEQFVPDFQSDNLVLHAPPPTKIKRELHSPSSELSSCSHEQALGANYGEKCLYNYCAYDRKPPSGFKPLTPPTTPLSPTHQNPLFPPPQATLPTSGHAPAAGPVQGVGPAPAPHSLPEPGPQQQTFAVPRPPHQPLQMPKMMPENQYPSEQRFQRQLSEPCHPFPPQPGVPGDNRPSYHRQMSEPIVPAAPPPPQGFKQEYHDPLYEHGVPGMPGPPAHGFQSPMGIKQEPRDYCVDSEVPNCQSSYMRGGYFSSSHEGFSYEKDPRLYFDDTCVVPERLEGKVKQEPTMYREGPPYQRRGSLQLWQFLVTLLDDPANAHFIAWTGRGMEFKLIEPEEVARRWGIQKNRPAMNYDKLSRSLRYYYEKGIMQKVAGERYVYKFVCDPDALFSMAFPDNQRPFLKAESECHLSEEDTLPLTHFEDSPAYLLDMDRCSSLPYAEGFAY
# In short: as §1
# HSF1 = HSF1 (Homo sapiens, UniProt Q00613 1-529); settings: protein: recombinant; tags: N-terminal GST; chain copies: 3; dsDNA, one strand shown
# Chain of HSF1 (Q00613 whole entry): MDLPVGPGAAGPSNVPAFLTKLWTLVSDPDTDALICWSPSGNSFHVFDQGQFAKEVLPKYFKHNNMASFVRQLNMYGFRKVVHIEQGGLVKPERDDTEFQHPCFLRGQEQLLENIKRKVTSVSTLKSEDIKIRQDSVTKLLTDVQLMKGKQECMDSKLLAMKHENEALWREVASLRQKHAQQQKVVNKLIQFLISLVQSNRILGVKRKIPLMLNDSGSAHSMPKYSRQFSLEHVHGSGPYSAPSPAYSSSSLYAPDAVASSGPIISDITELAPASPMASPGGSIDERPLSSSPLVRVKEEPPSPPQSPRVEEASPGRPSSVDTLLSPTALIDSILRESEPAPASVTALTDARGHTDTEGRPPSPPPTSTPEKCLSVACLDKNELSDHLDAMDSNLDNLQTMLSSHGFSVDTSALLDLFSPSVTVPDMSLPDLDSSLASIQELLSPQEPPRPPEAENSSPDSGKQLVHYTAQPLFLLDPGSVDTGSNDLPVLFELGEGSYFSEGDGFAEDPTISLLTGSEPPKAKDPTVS
# In short: as §1
# SPIC = biological target: T8, SPIC (Homo sapiens, UniProt Q8N5J4 1-248); settings: protein: recombinant; tags: N-terminal GST; dsDNA, one strand shown
# T8 sequence: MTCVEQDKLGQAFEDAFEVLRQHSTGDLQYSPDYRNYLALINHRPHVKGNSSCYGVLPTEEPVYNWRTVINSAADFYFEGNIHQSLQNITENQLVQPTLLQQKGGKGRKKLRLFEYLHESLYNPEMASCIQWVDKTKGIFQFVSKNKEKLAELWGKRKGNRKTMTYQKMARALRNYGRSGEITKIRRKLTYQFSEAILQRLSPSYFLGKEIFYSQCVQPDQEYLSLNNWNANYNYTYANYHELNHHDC
# In short: as §1
# ELF4 = ELF4 (Homo sapiens, UniProt Q99607 1-663); settings: protein: recombinant; tags: N-terminal GST; dsDNA, one strand shown
# Chain of ELF4 (Q99607 whole entry): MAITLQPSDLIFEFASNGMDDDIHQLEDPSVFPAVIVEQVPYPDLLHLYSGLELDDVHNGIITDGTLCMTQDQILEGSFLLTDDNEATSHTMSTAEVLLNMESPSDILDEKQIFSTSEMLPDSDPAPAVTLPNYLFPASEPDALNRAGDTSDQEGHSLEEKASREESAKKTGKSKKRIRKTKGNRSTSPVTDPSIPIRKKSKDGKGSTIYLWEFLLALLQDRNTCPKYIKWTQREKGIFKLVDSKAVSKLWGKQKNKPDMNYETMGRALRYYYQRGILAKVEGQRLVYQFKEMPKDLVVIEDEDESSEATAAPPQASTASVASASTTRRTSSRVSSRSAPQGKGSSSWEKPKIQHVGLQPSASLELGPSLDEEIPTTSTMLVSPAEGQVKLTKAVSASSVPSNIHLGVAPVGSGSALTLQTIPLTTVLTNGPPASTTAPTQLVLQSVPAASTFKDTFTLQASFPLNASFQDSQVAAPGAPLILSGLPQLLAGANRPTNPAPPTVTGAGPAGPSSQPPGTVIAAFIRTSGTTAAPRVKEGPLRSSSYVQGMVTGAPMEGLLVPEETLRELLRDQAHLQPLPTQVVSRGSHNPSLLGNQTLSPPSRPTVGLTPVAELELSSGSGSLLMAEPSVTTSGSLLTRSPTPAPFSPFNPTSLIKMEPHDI
# In short: as §1
# ELK4 = biological target: T9, ELK4 (Homo sapiens, UniProt P28324-2 1-405); settings: protein: recombinant; tags: N-terminal GST; dsDNA, one strand shown
# T9 sequence: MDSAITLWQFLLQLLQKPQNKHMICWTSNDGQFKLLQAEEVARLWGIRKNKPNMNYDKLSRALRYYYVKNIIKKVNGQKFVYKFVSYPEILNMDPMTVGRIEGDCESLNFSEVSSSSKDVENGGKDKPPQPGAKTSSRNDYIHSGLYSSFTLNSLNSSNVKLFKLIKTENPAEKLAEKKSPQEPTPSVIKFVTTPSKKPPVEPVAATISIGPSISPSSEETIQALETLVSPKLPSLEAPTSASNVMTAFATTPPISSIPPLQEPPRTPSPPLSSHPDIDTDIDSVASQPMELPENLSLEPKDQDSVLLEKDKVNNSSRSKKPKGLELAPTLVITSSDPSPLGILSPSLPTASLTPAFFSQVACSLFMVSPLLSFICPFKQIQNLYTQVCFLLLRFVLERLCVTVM
# In short: as §1
# ETV2 = biological target: T10, ETV2 (Homo sapiens, UniProt O00321 1-342); settings: protein: recombinant; tags: N-terminal GST; dsDNA, one strand shown
# T10 sequence: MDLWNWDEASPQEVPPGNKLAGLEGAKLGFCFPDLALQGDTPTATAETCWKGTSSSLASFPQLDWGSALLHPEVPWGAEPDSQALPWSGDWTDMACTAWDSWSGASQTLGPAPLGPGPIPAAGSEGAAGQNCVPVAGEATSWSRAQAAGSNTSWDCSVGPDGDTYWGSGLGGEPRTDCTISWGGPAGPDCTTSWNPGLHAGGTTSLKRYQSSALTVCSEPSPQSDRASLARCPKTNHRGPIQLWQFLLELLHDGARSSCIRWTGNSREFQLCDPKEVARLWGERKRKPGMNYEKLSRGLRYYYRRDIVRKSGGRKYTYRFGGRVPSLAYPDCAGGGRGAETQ
# In short: as §1
# ELF3 = biological target: T11, ELF3 (Homo sapiens, UniProt P78545 1-371); settings: protein: recombinant; tags: N-terminal GST; dsDNA, one strand shown
# T11 sequence: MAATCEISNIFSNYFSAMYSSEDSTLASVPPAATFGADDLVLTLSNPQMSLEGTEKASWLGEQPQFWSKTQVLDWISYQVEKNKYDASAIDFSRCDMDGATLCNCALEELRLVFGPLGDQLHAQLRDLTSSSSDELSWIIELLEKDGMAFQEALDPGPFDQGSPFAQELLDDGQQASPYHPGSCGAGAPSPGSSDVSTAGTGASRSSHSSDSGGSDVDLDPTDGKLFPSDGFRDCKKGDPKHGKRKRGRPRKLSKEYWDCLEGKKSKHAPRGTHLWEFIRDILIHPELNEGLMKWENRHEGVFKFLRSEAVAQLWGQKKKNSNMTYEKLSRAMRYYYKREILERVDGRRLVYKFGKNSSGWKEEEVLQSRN
# In short: as §1
# CRX = CRX (Homo sapiens, UniProt O43186 1-299); settings: protein: recombinant; tags: N-terminal GST; dsDNA, one strand shown
# Chain of CRX (O43186 whole entry): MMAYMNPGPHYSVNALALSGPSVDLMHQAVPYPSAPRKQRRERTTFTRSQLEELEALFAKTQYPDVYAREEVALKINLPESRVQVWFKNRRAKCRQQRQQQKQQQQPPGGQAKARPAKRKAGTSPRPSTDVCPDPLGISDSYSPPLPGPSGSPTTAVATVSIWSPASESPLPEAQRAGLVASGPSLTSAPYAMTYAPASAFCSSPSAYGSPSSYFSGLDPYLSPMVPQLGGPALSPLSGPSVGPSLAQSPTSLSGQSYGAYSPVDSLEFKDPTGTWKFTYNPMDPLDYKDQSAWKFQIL
# In short: as §1
# ETV1 = ETV1 (Homo sapiens, UniProt P50549 1-477); settings: protein: recombinant; tags: N-terminal GST; dsDNA, one strand shown
# Chain of ETV1 (P50549 whole entry): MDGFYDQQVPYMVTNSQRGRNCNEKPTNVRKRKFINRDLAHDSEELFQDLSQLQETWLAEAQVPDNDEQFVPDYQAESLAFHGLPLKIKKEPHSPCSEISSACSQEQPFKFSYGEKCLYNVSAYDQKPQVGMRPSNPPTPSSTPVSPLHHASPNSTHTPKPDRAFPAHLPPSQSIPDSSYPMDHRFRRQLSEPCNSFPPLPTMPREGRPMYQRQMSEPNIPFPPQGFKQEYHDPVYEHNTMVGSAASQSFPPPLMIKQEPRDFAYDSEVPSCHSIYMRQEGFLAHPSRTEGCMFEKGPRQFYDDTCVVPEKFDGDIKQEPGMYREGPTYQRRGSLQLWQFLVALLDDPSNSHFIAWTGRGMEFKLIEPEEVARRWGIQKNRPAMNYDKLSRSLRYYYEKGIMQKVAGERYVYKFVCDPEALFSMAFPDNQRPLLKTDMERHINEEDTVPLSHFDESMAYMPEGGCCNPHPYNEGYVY
# In short: as §1
sequence,measurement,setting,value
ATCCTA,binding signal,FLI1,"1.54 fold enrichment (6-mer frequency, TF over GST control)"
same,binding signal,ELK1,"1.34 fold enrichment (6-mer frequency, TF over GST control)"
same,binding signal,GABPA,"1.37 fold enrichment (6-mer frequency, TF over GST control)"
same,binding signal,ERG,"1.4 fold enrichment (6-mer frequency, TF over GST control)"
same,binding signal,ELF1,"1.37 fold enrichment (6-mer frequency, TF over GST control)"
same,binding signal,EHF,"1.3 fold enrichment (6-mer frequency, TF over GST control)"
same,binding signal,SPI1,"1.27 fold enrichment (6-mer frequency, TF over GST control)"
same,binding signal,SPIB,"1.48 fold enrichment (6-mer frequency, TF over GST control)"
same,binding signal,ELK3,"1.43 fold enrichment (6-mer frequency, TF over GST control)"
same,binding signal,FEV,"1.32 fold enrichment (6-mer frequency, TF over GST control)"
same,binding signal,ETV5,"1.37 fold enrichment (6-mer frequency, TF over GST control)"
same,binding signal,HSF1,"1.61 fold enrichment (6-mer frequency, TF over GST control)"
same,binding signal,SPIC,"1.44 fold enrichment (6-mer frequency, TF over GST control)"
same,binding signal,ELF4,"1.32 fold enrichment (6-mer frequency, TF over GST control)"
same,binding signal,ELK4,"1.26 fold enrichment (6-mer frequency, TF over GST control)"
same,binding signal,ETV2,"1.41 fold enrichment (6-mer frequency, TF over GST control)"
same,binding signal,ELF3,"1.24 fold enrichment (6-mer frequency, TF over GST control)"
same,binding signal,CRX,"2.19 fold enrichment (6-mer frequency, TF over GST control)"
same,binding signal,ETV1,"1.32 fold enrichment (6-mer frequency, TF over GST control)"
